Pf Dd2 growth = blocks in vitro growth of P. falciparum Dd2; Potency, µM (series often up to 28.9 µM), most hits filed as inhibitors; P. falciparum Dd2 growth, SYBR Green, 72 h; actives 4.3% (n = 120,000); AID 1347417; active means well fitted inhibition curve with a large enough effect; further: nearly all actives have a fitted effect of over 65% in size
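Infected erythrocytes (Dd2, 0.3% parasitemia, 2.5% hematocrit final) are added to compound in RPMI-1640/Albumax II medium, grown 72 h at 37C in low oxygen, then lysed with saponin/Triton-X containing SYBR Green and read by fluorescence.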
Of the large screens only hits and unclear results are named; the others gave an inactive call. This excerpt belongs to a sample that is enriched for hits.

NC(=O)c1n[nH]c2c1CN(CC1(O)CNCCOC1)CC2 (configuration not stated)	none
CC(C)(C)CCN1CCCC(COc2ccccc2C(=O)N2CCCC2)C1 (configuration not stated)	none
CN1Cc2c(cc(N3CCOCC3)nc2-c2cnn(C)c2)C1=O	none
CCc1cc(=O)n(CC(=O)Nc2ccc3c(c2)OCO3)c(-c2cccc(F)c2)n1	none
COc1ccc(C2(C(=O)NCc3ccc4ccccc4c3)CCOCC2)cc1	none
COCCN1C(=O)CS(=O)(=O)C12CCN(C(=O)Cc1cccc(F)c1)CC2	none
COc1ccc(CCNC(=O)c2ccc3nc(C)cn3c2)cc1	none
CC1CCN(C(=O)c2ccc(CN3C(=O)NC4(CCS(=O)(=O)CC4)C3=O)cc2)CC1	none
CC(=O)N1CC2(CCCN2Cc2ccccn2)Cc2ccccc21 (configuration not stated)	none
COCCC(=O)N1CCC(N2C[C@H](O)C[C@H]2C(=O)NCc2cccc(OC)c2)CC1	none
O=C(COc1ccccc1)N1CCC(O)(c2csc(CN3CCc4ccccc4C3)n2)CC1	none
COCCn1c(C)cnc1CCNC(=O)c1ccc(OC)nc1OC	none
Cc1ccc([S+](=O)([O-])N2CCC(c3nn(-c4ccc(F)cc4)c(=O)[nH]3)CC2)cc1	Pf Dd2 growth 8.9µM
CN(C)S(=O)(=O)N1CC[C@@H]2C(=O)NCCCCCCN(Cc3ccncc3)[C@@H]2C1	none
Cc1cccc(CC(C)NC(=O)c2coc(COc3ccc4c(c3)OCO4)n2)n1 (configuration not stated)	none
COc1cc(NC(=O)Cn2c(=O)n(CC3CCC(C(=O)NCCc4ccccc4)CC3)c(=O)c3ccccc32)cc(OC)c1 (configuration not stated)	Pf Dd2 growth 0.891µM
CCCCOc1ccc(C2c3c(-c4ccccc4O)n[nH]c3C(=O)N2Cc2ccncc2)cc1OC (configuration not stated)	Pf Dd2 growth 7.08µM
CCOCC(=O)N1CCC(N2CC(OCC3CC3)C23CCCCC3)CC1 (configuration not stated)	Pf Dd2 growth 5µM
O=C(CC1CCCC1)NC1CCN(c2cnn(Cc3ccccc3)c(=O)c2)CC1	none
O=C(NCc1cccnc1)C1CCN(Cc2cc3ccccc3n2Cc2ccccc2)CC1	Pf Dd2 growth 11.2µM
CS(=O)(=O)N1CCC(OC2CCN(C(=O)Nc3ccccc3F)CC2)CC1	none
Cn1cnnc1CC1CCNCC1	none
COc1ccc(CCNC(=O)c2c(C)noc2-c2ccccc2Cl)cc1	none
O=C(NCc1ccco1)C1CC(=O)N(c2n[nH]c3ccccc23)C1 (configuration not stated)	none
CCc1ccc2oc(C(=O)NCC(c3ccc(Cl)cc3)N3CCOCC3)c(C)c2c1 (configuration not stated)	Pf Dd2 growth 11.2µM
COc1ccc(C(=O)N[C@@H]2CCC[C@@H]2C(=O)N2CCOCC2)cc1	none
O=C(C1CC1)N1CCC(O)(c2csc(CN3CCc4ccccc4C3)n2)CC1	none
Cc1ccccc1[C@H]1C[C@@H](O)[C@@H](O)[C@@H]1NC(=O)c1ccc(C(F)(F)F)cc1	none
CCOc1ccc(CN(CCc2ccc3c(c2)OCO3)Cc2cccc(OC)c2)cc1	none
COCCNS(=O)(=O)c1cccc2c1CN(C(=O)CCn1cncn1)CC2	none
COc1ccc(CN2CCOC[C@H](Oc3ccc(C(F)(F)F)cn3)C2)cc1	none
Cc1ccc(C2NC(=O)N(CC(=O)Nc3ccc(Br)cc3F)C3=C2C(=O)OC3)cc1 (configuration not stated)	none
CC(=O)Nc1ccc(CN2CCC3(CC2)CC(=O)c2ccccc2O3)cc1	none
COc1ccc(O[C@H]2COCCN(C(=O)COc3ccccc3)C2)cc1	none
CCC1=C(C(=O)OC)C(c2ccccc2C)N2C(CC(=O)N3CCCC3)=CSC2=N1 (configuration not stated)	none
CCc1ccc(-c2nc(CSCC(=O)NCc3ccccc3OC)c(C)o2)cc1	none
O=C(NCc1ccc(F)cc1)C1CCc2nnc(-c3ccc(Cl)cc3Cl)n21 (configuration not stated)	Pf Dd2 growth 3.2µM
O=C(CCc1ccccc1)N1CCC(N2CC3CC(C2)[C@H]2CCCC(=O)N2C3)CC1 (some centres not stated)	none
NCCC(=O)N1CCC(n2nccc2NC(=O)c2cccc(F)c2)CC1	none
O=C(CCc1nc(-c2ccccc2)no1)NC1CCCN(CCCc2ccccc2)C1 (configuration not stated)	Pf Dd2 growth 7.08µM
O=C(c1cc(F)ccc1F)N1CCN(C(=O)c2nnn3c2COC(c2ccccc2)C3)CC1 (configuration not stated)	none
CS(=O)(=O)c1ccc(OCC2(CNC(=O)N3CCOCC3)C[C@@H](O)[C@@H](O)C2)cc1 (some centres not stated)	none
COc1cccc(-c2nc3cc4c(cc3cc2CN2CCOCC2)OCO4)c1OC	none
CCOc1ccccc1NC(=O)c1c(NC(=O)COc2ccccc2)sc2c1CCCC2	none
CNC(=O)[C@H]1C[C@H](Oc2ccccc2)CN1C(=O)Cc1ccccc1F	none
CC(C)CN1C(=O)c2ccccc2C(C(=O)Nc2ccc(C(N)=O)cc2)C12CCCCC2 (configuration not stated)	Pf Dd2 growth 13µM
COc1ccc(-n2c(/C=C/c3c(C)[nH]c4ccccc34)nc3ccccc3c2=O)cc1	none
COc1ccc(CCNC(=O)CCCCn2c(=O)c3ccccc3n(CC(=O)Nc3ccccc3C)c2=O)cc1OC	none
Cc1ccc(OC2(C(=O)O)CCN(C(=O)C3CCOCC3)CC2)cc1	none
COc1cc(-c2cnc3n[nH]c(-c4ccc(F)cc4C)c3n2)ccn1	none
O=C(COc1ccccc1)Nc1ccc(-c2nnc3n2CCCC3)cc1	Pf Dd2 growth 10µM
Cc1ccc(N(CC(=O)Nc2ccc(C)c(F)c2)S(=O)(=O)c2c(C)n[nH]c2C)cc1	Pf Dd2 growth 8.91µM
Cc1c(C(=O)Nc2ccc(F)cc2)sc2nc[nH]c(=O)c12	none
NC(=O)c1ccc(Nc2cnc3ccc(-c4ccccc4)nn23)cc1	none
COc1cccc(-c2cc3c(=O)n(CCNC(=O)c4ccc(Cl)cc4)ccn3n2)c1	none
O=C(Nc1cccc(-c2nc3ccccc3o2)c1)c1cc([N+](=O)[O-])ccc1N1CCOCC1	Pf Dd2 growth 8.9µM
CCn1cc(C(=O)NCCc2ccccc2)c(=O)c2cc(S(=O)(=O)N(C)C3CCCCC3)ccc21	none
CCc1nnc2ccc(NCc3ccccc3)nn12	Pf Dd2 growth 6.3µM
O=C1NCCCCCCN(C(=O)c2ccoc2)[C@H]2C[C@H](C(=O)N3CCN(c4ccccn4)CC3)C[C@@H]12	none
O=C(Nc1cc(F)cc(F)c1)N1CCCC1c1nncn1C1CCCC1 (configuration not stated)	none

Bioassay records as filed in PubChem.
